USP17 inh = human USP17-like deubiquitinase inhibition. purified USP17, Ub-rhodamine cleavage fluorescence, 3 h. inhibition, % at 50 µM. hit rate 6.5% among 47,000
USP30 block = inhibitors of human USP30 deubiquitinase; AID 1645860; purified USP30, Ub-rhodamine cleavage fluorescence; hit rate 5.3% among 47,000; Q70CQ3; inhibition, % at 25 µM
Target sequence (Q70CQ3 whole entry, looked up): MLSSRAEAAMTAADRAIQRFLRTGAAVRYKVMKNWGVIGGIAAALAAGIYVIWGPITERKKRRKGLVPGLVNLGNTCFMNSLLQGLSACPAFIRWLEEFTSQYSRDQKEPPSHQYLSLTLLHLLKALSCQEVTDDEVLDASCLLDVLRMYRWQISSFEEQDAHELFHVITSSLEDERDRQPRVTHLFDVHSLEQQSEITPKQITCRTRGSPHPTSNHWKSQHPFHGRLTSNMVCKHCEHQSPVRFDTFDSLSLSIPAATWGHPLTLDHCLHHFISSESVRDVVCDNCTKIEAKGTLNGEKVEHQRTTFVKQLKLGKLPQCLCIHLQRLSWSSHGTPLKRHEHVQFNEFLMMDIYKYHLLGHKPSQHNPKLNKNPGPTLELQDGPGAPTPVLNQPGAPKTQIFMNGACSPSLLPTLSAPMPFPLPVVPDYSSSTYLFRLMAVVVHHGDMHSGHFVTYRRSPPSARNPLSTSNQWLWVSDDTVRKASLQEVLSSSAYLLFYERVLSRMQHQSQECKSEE
USP28 inh = blocks human USP28 ubiquitin-rhodamine cleavage; Q96RU2; inhibition, % at 25 µM; purified USP28, Ub-rhodamine cleavage fluorescence, 30 min; hit rate 3% among 47,000; AID 1645857
OTUD3 block = human OTUD3 deubiquitinase inhibition; hit rate 0.7% among 47,000; inhibition, % at 25 µM; Q5T2D3; purified OTUD3, Ub-rhodamine fluorescence, 2 h; AID 1645858
The depositor's hits bear a star; . = no result given. Compounds with a hit are over-represented: about 11% of the library has one in this group of screens. No stated cut-off is given here; in the data, active means inhibition above about 30%; inactive means the rest.

SMILES | USP17 inh | USP30 block | USP28 inh | OTUD3 block
COc1ccc(Cl)cc1NC(=O)C1[C@@H]2C(=O)N(Cc3ccc4c(c3)OCO4)C(=O)[C@@H]2[C@H]2c3ccccc3C=CN12 (some centres not stated) | 24 | -99 | 45* | 14
Cc1cccc(NC(=O)CCCc2nnc3c(=O)n(-c4cccc(F)c4)ccn23)c1 | -37 | -7 | -9 | -4
Cc1ccc(S(=O)(=O)N2CCCCC2)cc1NC(=O)CN1C(=O)CN(C)C1=O | -3 | -13 | -12 | -4
C[C@H](NC(=O)c1ccc(Cl)cc1Cl)C(=O)NCc1ccco1 | -6 | -2 | -5 | 0
Fc1ccc(Oc2nc(CN3CCOCC3)nc3sc4c(c23)CCCC4)c(Cl)c1 | 4 | -28 | 58* | -9
CNC(=O)CN(C(C)=O)[C@@H]1C[C@@H]2CO[C@H](c3ccccc3)C[C@@H]2C1 | -13 | -5 | -14 | -7
CC1Cc2ccccc2N1CC(=O)N1CCN(S(=O)(=O)c2ccc3ccccc3c2)CC1 (configuration not stated) | 9 | -2 | -1 | -27
COc1cccc(-n2cnc3cc(C(=O)NCCc4ccccc4)ccc3c2=O)c1 | 0 | -21 | 0 | 0
CCOC(=O)N1CCN(Cc2nnnn2-c2cccc(F)c2)CC1 | 17 | 34* | 11 | 23
CSc1ccccc1NC(=O)c1ccc(N2CCOCC2)nn1 | . | 5 | -9 | -1
COc1cc2c(c(OCC(=O)Nc3ccc4c(c3)OCCO4)c1)C(=O)O[C@@H](C)CCCC(=O)CCCCC2 | 22 | 51* | 18 | 27
COC(=O)c1c(C(=O)OC)c(-c2ccccc2)n(C)c1-c1ccccc1 | 19 | 21 | 27 | 11
COc1ccc(CCNC(=O)Cn2c(=O)c3sccc3n(Cc3ccccc3F)c2=O)cc1OC | 60* | 52* | -6 | 16
COc1ccc(CNc2nn3c(-c4cncc(OC)c4)cnc3s2)cc1 | -1 | 100* | 48* | 0
O=C(Nc1ccc2c(c1)OCO2)c1cc(CN2CCCC2)on1 | 35* | -24 | 27 | 7
Cc1cc(C#N)c2c(C)ccc(C(C)C)cc1-2 | 3 | 15 | 58* | 17
O=C(CCn1c(=O)c2ccccc2n(Cc2cc(=O)n3ccccc3n2)c1=O)N1CCc2ccccc2C1 | -13 | -11 | -11 | -17
COc1cccc(CC(=O)Nc2cc(F)c3nc(N4CCOCC4)ccc3c2)c1 | 58* | -96 | 36* | -15
O=C(Nc1cc(C(F)(F)F)cc(C(F)(F)F)c1)c1c(F)cccc1Cl | 17 | 33* | 33* | 14
Cc1c(C(C)OC(=O)c2ccc(F)cc2)sc2ncnn12 (configuration not stated) | 17 | 32* | 29 | 18
O=C(NC1CCCCC1)c1ccc2c(c1)nc1n2CCN(CCCO)C1 | -1 | -18 | -9 | -9
CSc1nc2nc(C)c(C/C=C/c3ccccc3)c(=O)n2[nH]1 | . | 40* | 14 | 25
Cc1c2c(nc3ccccc13)-c1ccccc1CC2 | 5 | -22 | 55* | 7
CCC(C)[C@H](NC(=O)N1CCn2c1nc1ccccc12)C(=O)NCCC1=CCCCC1 (some centres not stated) | 36* | -25 | -16 | -3
CCc1ccc(NC(=O)CN2CCN(c3nc4ccccc4s3)CC2)cc1 | -7 | -2 | 8 | 8
SMILES | USP17 inh | USP30 block | USP28 inh | OTUD3 block
Cc1cccc(NC(=O)CNC(=O)c2ccc(-c3noc(C4CCCC4)n3)cc2)c1C | 32* | 35* | 2 | 1
CSCCC(NC(=O)COc1ccc(Cl)cc1)c1nc2ccccc2[nH]1 (configuration not stated) | . | -106 | -26 | -22
COc1ccc(CCNC(=O)COc2ncnc3oc(C)c(C)c23)cc1OC | -2 | -10 | 57* | 7
Cn1cc(C(=O)NC[C@H]2OC[C@@H]3CCN(Cc4ccoc4)C[C@@H]32)cn1 | -22 | 2 | 2 | 9
COc1ccc(CNC(=O)CN2C(=O)C3CCCC3=Nc3ccccc32)cc1 (configuration not stated) | 22 | 33* | 14 | 25
COC(=O)c1ccc(Cn2cnc3ccc(F)cc3c2=O)o1 | 11 | 28 | 87* | 5
Cn1c(=O)n(CC(=O)Nc2ccc(F)c(Cl)c2)c(=O)c2ccccc21 | 2 | 5 | 0 | 6
O=C(CN(Cc1ccccc1)S(=O)(=O)c1ccc(Cl)cc1)Nc1ccc(N2CCOCC2)cc1 | 18 | -27 | 2 | -2
CC1=C(C(=O)N2CCCCC2)C(c2ccc(Br)cc2)n2ncnc2N1 (configuration not stated) | . | -2 | 47* | 2
COc1ccc(CN2C3(CCN(C(=O)N(C)C)C3)c3ccccc3S2(=O)=O)cc1 (configuration not stated) | -6 | -5 | -4 | -4
Cc1ccc(C)c(NC(=O)CSc2cc(N3CCCCC3)ncn2)c1 | 11 | 41* | 9 | 16
